PubChem BioAssay (NCATS)
Records with an inconclusive call do not appear. The source made the active and inactive calls. Unless noted, calls follow the shape of the dose curve; as a rule, active = well fitted curve in the direction sought with a large enough effect; inconclusive = small, poorly fitted or top-dose-only effect, or another doubt; inactive = no such curve, though single readings can be large; an effect the other way counts as inactive or inconclusive.

How the values were obtained:
[1] = target: Lysosomal acid glucosylceramidase (Homo sapiens) (UniProt P04062); test: Glucocerebrosidase-p2 (AID 348; in the data active = potency below about 10 µM; also: potency is read from the fitted curve at half-maximal effect); conditions: purified GBA, blue fluorogenic substrate, 40 min
Sequence of Lysosomal acid glucosylceramidase (Homo sapiens) (P04062 whole entry, looked up): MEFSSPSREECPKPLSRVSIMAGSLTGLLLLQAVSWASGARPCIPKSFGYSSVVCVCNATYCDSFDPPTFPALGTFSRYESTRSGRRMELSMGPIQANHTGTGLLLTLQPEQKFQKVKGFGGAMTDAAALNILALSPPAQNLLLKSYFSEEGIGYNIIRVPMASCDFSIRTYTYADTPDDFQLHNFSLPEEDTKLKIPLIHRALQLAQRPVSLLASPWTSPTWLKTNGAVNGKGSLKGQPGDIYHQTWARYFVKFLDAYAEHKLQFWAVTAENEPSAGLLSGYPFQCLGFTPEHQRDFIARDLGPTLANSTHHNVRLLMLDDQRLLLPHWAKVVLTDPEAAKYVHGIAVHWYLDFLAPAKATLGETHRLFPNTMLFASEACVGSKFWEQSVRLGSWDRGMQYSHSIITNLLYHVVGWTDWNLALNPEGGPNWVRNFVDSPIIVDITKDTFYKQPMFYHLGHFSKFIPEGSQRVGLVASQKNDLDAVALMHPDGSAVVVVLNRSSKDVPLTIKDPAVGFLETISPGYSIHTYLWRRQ
In short: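 Normal human glucocerebrosidase (0.2 nM) with blue fluorogenic substrate (80 uM final) in citrate/phosphate pH 5.9 with 10mM sodium taurocholate, 0.01% tween-20; 40 min RT, NaOH/glycine stop; fluorescence Ex 365/Em 440; AC50 from a titration from 0.6 nM upwards.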

[2] = AP1 Signaling Pathway (AID 357; active = well fitted curve in either direction with a large enough effect, not every such curve was filed as active;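 also: ME-180 reporter cells stimulated with EGF at its EC50 level; % is scaled to controls: 0 for no effect and ±100 for the full control effect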); conditions: ME-180 AP-1-bla reporter, EGF-induced, beta-lactamase ratio, 5 h; at 7.69 µM (top of the series) unless noted
In short: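 Modulation of EGF-driven AP-1 transcription was assessed with a beta-lactamase reporter in ME-180 cells. Compound and EC50 EGF were co-incubated 5 hours at 37 °C before 2.5-hour CCF4 loading at room temperature and dual-emission reading.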

[3] = target: Cytochrome P450 1A2 (Homo sapiens) (UniProt P05177); test: p450-cyp1a2 (AID 410; calls by dose curve; also: potency is read from the fitted curve at half-maximal effect); conditions: recombinant CYP1A2, luciferin-ME demethylation, luminescence; series mostly up to 57 µM
Sequence of Cytochrome P450 1A2 (Homo sapiens) (P05177 whole entry, looked up): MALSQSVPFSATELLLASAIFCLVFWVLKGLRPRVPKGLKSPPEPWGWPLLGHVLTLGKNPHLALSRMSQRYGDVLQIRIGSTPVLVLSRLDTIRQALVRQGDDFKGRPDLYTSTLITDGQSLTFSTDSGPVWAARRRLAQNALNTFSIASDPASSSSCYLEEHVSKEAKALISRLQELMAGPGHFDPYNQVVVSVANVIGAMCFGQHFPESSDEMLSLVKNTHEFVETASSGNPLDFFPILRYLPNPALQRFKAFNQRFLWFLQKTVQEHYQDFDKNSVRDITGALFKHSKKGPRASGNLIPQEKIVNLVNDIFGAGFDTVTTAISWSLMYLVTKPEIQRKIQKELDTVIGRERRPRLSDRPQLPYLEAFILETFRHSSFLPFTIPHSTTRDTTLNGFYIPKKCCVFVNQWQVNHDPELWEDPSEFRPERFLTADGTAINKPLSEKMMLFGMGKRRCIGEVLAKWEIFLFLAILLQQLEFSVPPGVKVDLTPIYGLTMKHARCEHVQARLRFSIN
In short: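 Luminescent demethylation readout: Luciferin-ME (100uM, equal to Km) turned over by 20nM CYP1A2 for 60 min at room temperature after NADPH regeneration addition, following 10 min compound preincubation. Normalization used 57 uM furafylline as full inhibition.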

[4] = NFAT Signaling Pathway (AID 444; active = well fitted curve in either direction with a large enough effect, not every such curve was filed as active;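 also: carbachol stimulus at about its EC50 of 1 µM final; % is scaled to controls: 0 for no effect and ±100 for the full control effect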); conditions: Jurkat NFAT-bla M1, carbachol, beta-lactamase ratio, 5 h; at 7.69 µM (top of the series) unless noted
In short: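 Read-out: CCF4 FRET ratio (460 nm/530 nm) after 1 h RT dye loading, used for %activity and AC50 from titration series. Cells: Jurkat NFAT-β-lactamase/M1 line, treated with compound plus 1 uM carbachol for 5 h, 37 °C.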

[5] = Stat Signaling Pathway (AID 446; active = well fitted curve in either direction with a large enough effect, not every such curve was filed as active;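 also: ME-180 cervical cancer cells given 40 pM IL-6 alongside compound; SIE-controlled beta-lactamase reporter measured as 460/530 nm FRET emission ratio; % is scaled to controls: 0 for no effect and ±100 for the full control effect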); conditions: ME-180 (cervical carcinoma) SIE beta-lactamase reporter, IL-6 stimulated, 5 h; at 7.69 µM (top of the series) unless noted
In short: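 Normalization used AC90 stimulation (300 pM IL-6) and AC90 inhibition (125 nM pan-JAK inhibitor at 40 pM IL-6). The underlying signal is SIE-driven beta-lactamase in ME-180 cells after 5 h IL-6 exposure with compound.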

[6] = target: Glucocorticoid receptor (Homo sapiens) (UniProt P04150); test: GR-GFP Redistribution (AID 450;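 active = compounds whose dose series gives a full or clear partial fitted curve of increased nuclear translocation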; also: potency is read from the fitted curve at half-maximal effect); conditions: U2OS GR-GFP nuclear translocation, laser cytometry, 2 h
Sequence of Glucocorticoid receptor (Homo sapiens) (P04150 whole entry, looked up, the tested form may be a part): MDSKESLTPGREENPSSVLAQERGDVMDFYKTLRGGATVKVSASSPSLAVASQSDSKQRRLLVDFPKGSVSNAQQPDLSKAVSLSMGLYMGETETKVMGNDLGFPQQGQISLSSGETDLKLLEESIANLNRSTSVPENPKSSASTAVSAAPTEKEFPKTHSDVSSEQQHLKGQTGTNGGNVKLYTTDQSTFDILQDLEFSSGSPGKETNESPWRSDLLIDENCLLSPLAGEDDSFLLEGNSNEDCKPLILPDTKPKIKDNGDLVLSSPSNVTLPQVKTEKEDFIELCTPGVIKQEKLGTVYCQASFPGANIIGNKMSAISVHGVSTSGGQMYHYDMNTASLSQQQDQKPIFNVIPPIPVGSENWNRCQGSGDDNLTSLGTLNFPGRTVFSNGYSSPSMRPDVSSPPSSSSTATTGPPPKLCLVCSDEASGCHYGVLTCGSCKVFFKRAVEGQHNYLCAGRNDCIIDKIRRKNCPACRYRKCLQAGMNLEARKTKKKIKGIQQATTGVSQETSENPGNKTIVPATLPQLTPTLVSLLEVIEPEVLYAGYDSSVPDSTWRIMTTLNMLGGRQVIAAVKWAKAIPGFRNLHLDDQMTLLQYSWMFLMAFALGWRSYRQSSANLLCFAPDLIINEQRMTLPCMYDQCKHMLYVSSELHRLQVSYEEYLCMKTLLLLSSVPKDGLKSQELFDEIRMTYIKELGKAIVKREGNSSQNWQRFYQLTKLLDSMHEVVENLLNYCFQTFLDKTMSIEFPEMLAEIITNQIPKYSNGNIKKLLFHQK

[7] = target: Glucocorticoid receptor (Homo sapiens) (UniProt P04150); test: GR-EFC Redistribution (AID 451; calls by dose curve; also: potency is read from the fitted curve at half-maximal effect); conditions: CHO-K1 GR-EFC translocation, beta-gal luminescence, 2 h
In short: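 Translocation of GR-ED fusion to nuclear EA restores b-gal, read by luminescence after 1 h room-temperature detection. Engineered CHO-K1 biosensor cells, 1,000/well, exposed 2 h at 37 C to titrations up to 46 uM final.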

[8] = target: Mitogen-activated protein kinase 10 (Mus musculus) (UniProt Q61831); test: JNK3 AlphaScreen Assay (AID 530; active = well fitted curve in either direction with a large enough effect, not every such curve was filed as active;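 also: kinase came from lysate of stimulated human HepG2 cells; signal reports phosphorylation of biotinylated GST-cJun 1-79 at Ser73 with 10 µM ATP; % is scaled to controls: 0 for no effect and ±100 for the full control effect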); conditions: JNK3 lysate, c-Jun phosphorylation; series mostly up to 57.1 µM
In short: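 qHTS titrations with 15 min compound pre-incubation before adding ATP (10 uM final). Read-out: AlphaScreen of Ser73-phosphorylated biotin-GST-cJun using HepG2 lysate JNK3 activated by IL-1β and TNFα.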

[9] = target: 3',5'-cyclic-AMP phosphodiesterase 4B (Homo sapiens) (UniProt Q07343); test: qHTS Assay for Inhibitors of PDE-IV (AID 607; active = well fitted activation curve with a large enough effect in the main read-out, with a control signal flat, not every such curve was filed as active; also: % of control where 0% means no effect); conditions: HEK293 ACTOne CNG channel cells, membrane potential fluorescence; series mostly up to 22.9 µM
Sequence of 3',5'-cyclic-AMP phosphodiesterase 4B (Homo sapiens) (Q07343 whole entry, looked up): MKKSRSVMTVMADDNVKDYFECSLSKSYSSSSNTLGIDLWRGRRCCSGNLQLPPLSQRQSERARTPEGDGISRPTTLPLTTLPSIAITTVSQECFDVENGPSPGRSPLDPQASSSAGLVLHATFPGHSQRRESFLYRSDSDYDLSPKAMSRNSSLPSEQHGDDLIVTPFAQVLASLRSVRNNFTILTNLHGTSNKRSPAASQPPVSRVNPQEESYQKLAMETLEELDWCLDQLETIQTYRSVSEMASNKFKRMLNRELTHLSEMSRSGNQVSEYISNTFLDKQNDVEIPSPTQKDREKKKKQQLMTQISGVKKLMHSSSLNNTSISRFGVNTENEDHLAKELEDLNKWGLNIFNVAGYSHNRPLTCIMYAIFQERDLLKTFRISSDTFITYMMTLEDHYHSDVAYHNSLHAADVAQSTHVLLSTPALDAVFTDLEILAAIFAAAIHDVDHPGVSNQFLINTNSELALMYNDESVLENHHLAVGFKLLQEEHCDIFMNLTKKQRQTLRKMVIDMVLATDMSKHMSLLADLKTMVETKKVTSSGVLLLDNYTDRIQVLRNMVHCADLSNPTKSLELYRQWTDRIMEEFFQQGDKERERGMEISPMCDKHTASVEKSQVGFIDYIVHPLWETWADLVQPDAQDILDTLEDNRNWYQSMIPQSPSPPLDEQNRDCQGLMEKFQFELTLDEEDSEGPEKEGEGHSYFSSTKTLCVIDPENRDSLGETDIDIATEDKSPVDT
In short: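 HEK293 ACTOne cells with CNG channel (1000/well), endogenous PDE4; membrane potential dye, compounds up to 22.9 uM final. Fluorescence Ex 535/Em 590; RO 20-1724 (100 uM final) as reference.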

[10] = qHTS Assay for Lipid Storage Modulators (AID 1519; calls by dose curve); conditions: Drosophila S3 cells, BODIPY lipid droplet/cell ratio, laser cytometry, cells loaded with oleic acid; for activity change, negative = inhibition: at 57.5 µM (top of the series)
In short: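 Cells seeded at 5,000 per well were treated with compounds over a concentration series and loaded with oleic acid (400 uM, as added). Lipid droplet fluorescence (488 nm excitation, 500-530 nm channel) was read by laser-scanning cytometry and normalized to 20 uM Triacsin C.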

[11] = target: Dual specificity protein kinase CLK4 (Homo sapiens) (UniProt Q9HAZ1); test: qHTS Assay for Inhibitors of CDC-like Kinase 4 (Kinase-Glo Assay) (AID 1770); conditions: recombinant Clk4, Kinase-Glo ATP depletion luminescence; series mostly up to 66.7 µM; also: % is scaled to controls: 0 for no effect and ±100 for the full control effect; nearly all actives have a fitted effect of over 65% in size
Sequence of Dual specificity protein kinase CLK4 (Homo sapiens) (Q9HAZ1 whole entry, looked up): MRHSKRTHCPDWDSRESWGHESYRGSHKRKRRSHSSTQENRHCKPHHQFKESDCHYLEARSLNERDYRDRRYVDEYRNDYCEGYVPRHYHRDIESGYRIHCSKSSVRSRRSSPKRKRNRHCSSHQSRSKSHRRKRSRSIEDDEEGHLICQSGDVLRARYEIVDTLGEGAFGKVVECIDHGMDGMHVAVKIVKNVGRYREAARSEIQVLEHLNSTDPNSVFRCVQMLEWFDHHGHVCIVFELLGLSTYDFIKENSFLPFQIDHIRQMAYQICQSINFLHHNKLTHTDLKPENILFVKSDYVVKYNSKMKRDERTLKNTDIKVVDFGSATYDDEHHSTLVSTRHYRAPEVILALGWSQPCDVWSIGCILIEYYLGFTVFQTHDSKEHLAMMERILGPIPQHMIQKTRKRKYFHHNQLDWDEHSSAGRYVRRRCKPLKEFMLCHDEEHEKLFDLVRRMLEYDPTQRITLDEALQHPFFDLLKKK
In short: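 25 nM Clk4 with 100 uM RS repeat peptide and 1 uM ATP (final) in Tris pH7.5, 10 mM MgCl2, 4.5 h at room temperature. Remaining ATP measured by Kinase-Glo luciferase luminescence.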

[12] = target: Dual specificity protein kinase CLK4 (Homo sapiens) (UniProt Q9HAZ1); test: qHTS Assay for Inhibitors of CDC-like Kinase 4 (ADP-Glo Assay) (AID 1771); conditions: recombinant CLK4, ADP-Glo luminescence; series mostly up to 80 µM; also: % is scaled to controls: 0 for no effect and ±100 for the full control effect; nearly all actives have a fitted effect of over 70% in size
In short: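 ADP production was read by ADP-Glo luminescence after residual ATP depletion, following 1 h room-temperature reaction of 25 nM Clk4, 1 uM ATP and 100 uM RS peptide with MgCl2, EGTA, DTT and Triton X-100.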

[13] = target: Dual specificity protein kinase CLK4 (Homo sapiens) (UniProt Q9HAZ1); test: qHTS Assay for Inhibitors of CDC-like Kinase 4 (ADP-FP Assay) (AID 1795); conditions: Transcreener ADP fluorescence polarization; series mostly up to 50 µM;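 also: recombinant human CLK4 phosphorylating RS repeat peptide at 1 µM ATP; % is scaled to controls: 0 for no effect and ±100 for the full control effect; nearly all actives have a fitted effect of over 60% in size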
In short: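 Recombinant Clk4 (6.25 nM) phosphorylated 100 uM RS repeat peptide with 1 uM ATP in 25 mM Tris pH 7.5, 10 mM MgCl2, 0.5 mM EGTA, 2.5 mM DTT, 0.01% Triton X-100 for 1 h. ADP was detected by Transcreener ADP2 competitive fluorescence polarization after 30 min at room temperature.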

[14] = Primary qHTS for small molecule stabilizers of the endoplasmic reticulum resident proteome: Secreted ER Calcium Modulated Protein (SERCaMP) assay (AID 1508630); conditions: SH-SY5Y GLuc-SERCaMP (Gaussia luciferase released on ER calcium loss) secretion, thapsigargin, luminescence; series mostly up to 38.4 µM; also: % is scaled to controls: 0 for no effect and ±100 for the full control effect
In short: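 The SH-SY5Y reporter protocol was run at 3 concentrations up to 38.3 uM (primary) or 11 concentrations (follow-up): 16 h compound, 100 nM thapsigargin for 4 h, then extracellular luciferase luminescence.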

[15] = target: Cytochrome P450 3A4 (Homo sapiens) (UniProt P08684); test: qHTS Assay for Activators of Cytochrome P450 3A4 (AID 885); conditions: recombinant CYP3A4, Luciferin-PPXE luminescence, 60 min; series mostly up to 57.1 µM; also: nearly all actives have a fitted effect of over 65% in size
Sequence of Cytochrome P450 3A4 (Homo sapiens) (P08684 whole entry, looked up): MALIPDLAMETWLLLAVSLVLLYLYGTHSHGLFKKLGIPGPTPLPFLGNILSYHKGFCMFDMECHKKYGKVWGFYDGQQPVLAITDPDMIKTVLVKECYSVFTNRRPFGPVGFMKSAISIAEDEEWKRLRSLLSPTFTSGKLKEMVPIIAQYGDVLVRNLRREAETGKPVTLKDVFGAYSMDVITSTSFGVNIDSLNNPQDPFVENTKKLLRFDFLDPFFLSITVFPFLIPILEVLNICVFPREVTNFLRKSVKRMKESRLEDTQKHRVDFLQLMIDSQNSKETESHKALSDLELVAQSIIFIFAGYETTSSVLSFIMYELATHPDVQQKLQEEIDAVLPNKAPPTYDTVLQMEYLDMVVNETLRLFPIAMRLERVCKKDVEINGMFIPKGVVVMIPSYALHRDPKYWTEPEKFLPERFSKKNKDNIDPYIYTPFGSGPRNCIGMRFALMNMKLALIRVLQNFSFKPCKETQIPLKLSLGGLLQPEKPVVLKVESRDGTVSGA
In short: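 Human CYP3A4 dealkylates Luciferin-PPXE to luciferin, which luciferase detection converts to light. Substrate was at its KM (25uM), buffer 200mM KPO4, reaction 60 min at RT.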

[16] = target: Ubiquitin carboxyl-terminal hydrolase 1 (Homo sapiens) (UniProt O94782); test: Inhibitors of USP1/UAF1: Pilot qHTS (AID 504865); conditions: purified USP1/UAF1, Ub-rhodamine cleavage fluorescence; series mostly up to 54.9 µM;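 also: rhodamine fluorescence freed from ubiquitin-rhodamine substrate followed over time; top concentration of the series differs between compounds; % is scaled to controls: 0 for no effect and ±100 for the full control effect; nearly all actives have a fitted effect of over 35% in size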
Sequence of Ubiquitin carboxyl-terminal hydrolase 1 (Homo sapiens) (O94782 whole entry, looked up): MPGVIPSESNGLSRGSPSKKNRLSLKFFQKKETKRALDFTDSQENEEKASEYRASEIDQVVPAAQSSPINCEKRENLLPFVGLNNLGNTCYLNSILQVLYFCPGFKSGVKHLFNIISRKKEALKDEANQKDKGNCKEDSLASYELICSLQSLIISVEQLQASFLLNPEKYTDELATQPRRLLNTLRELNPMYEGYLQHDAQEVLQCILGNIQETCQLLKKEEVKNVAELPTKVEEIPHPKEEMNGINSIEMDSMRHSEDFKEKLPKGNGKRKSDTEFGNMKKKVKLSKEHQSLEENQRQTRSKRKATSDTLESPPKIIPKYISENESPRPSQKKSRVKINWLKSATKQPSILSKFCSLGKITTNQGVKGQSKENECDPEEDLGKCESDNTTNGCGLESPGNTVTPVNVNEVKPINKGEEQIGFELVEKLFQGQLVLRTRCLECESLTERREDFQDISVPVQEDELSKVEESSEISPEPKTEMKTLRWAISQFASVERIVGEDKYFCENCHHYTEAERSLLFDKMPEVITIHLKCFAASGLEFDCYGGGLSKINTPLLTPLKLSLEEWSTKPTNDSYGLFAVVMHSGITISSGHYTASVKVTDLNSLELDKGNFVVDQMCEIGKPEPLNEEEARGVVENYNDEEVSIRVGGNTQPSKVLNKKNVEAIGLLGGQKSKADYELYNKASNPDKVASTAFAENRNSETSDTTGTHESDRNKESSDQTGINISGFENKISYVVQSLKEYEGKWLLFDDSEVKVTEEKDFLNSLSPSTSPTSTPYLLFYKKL
In short: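 USP1/UAF1 complex at 1 nM preincubated 15 min at room temperature with compound, then Ub-Rho substrate added at 150 nM final. Fluorescence (480/540 nm) read kinetically in 50 mM HEPES pH 7.8, 0.5 mM EDTA, 1 mM TCEP, 0.1 mg/ml BSA, 0.01% Tween-20.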

[17] = measured here: cell count channel max response
[18] = measured here: lipid channel max response

COc1ccc(-c2nc3cnc(N4CCOCC4)nc3n(C[C@H]3CCCO3)c2=O)cc1
6.82%: max response [10, 18]
4.58%: max response [10, 17]
inactive: Potency [1] > 11.4 µM | activity change, negative = inhibition [2] 8.17% | activity change, negative = inhibition [4] 15.8% | activity, negative = inhibition [5] 9.41% | Potency [6] > 9.22 µM | Potency [7] > 46 µM | outcome [8] | Potency [9] | activity change, negative = inhibition [10] 1.98% | Potency [11] | Potency [12] | Potency [13] | Potency [14]
active: Potency [3] 5.01 µM

Cn1cc(-c2nc3cnc(Oc4ccccc4)nc3n(C3CC3)c2=O)c2ccccc21
1.6%: max response [10, 17]
active: Potency [3] 5.01 µM
inactive: Potency [1] > 11.4 µM | activity change, negative = inhibition [2] 13.1% | activity change, negative = inhibition [4] 9.34% | Potency [6] > 9.22 µM | Potency [7] > 46 µM | outcome [8] | Potency [9] | Potency [15] | activity change, negative = inhibition [10] 1.27% | Potency [11] | Potency [12] | Potency [13] | Potency [16] | Potency [14]
0.0554%: max response [10, 18]

COCCn1c(=O)c(C)nc2cnc(Oc3ccc(OC)cc3)nc21
29.1%: max response [10, 17]
27.3%: max response [10, 18]
active: Potency [3] 15.8 µM
inactive: Potency [1] > 11.4 µM | activity change, negative = inhibition [2] -18.9% | activity change, negative = inhibition [4] 7.53% | activity, negative = inhibition [5] -8.21% | Potency [6] > 9.22 µM | outcome [8] | Potency [9] | Potency [15] | activity change, negative = inhibition [10] 1.21% | Potency [11] | Potency [12] | Potency [13] | Potency [16] | Potency [14]

COc1ccc(Oc2ncc3nc(-c4cn(C)c5ccccc45)c(=O)n(C4CC4)c3n2)cc1
inactive: Potency [1] > 11.4 µM | activity change, negative = inhibition [2] -4.88% | activity change, negative = inhibition [4] 9.91% | activity, negative = inhibition [5] 19% | Potency [7] > 46 µM | outcome [8] | Potency [9] | Potency [15] | activity change, negative = inhibition [10] 2.32% | Potency [11] | Potency [12] | Potency [13] | Potency [16] | Potency [14]
3.07%: max response [10, 18]
active: Potency [3] 12.6 µM
3.6%: max response [10, 17]

O=c1c(-c2cccs2)nc2cnc(N3CCOCC3)nc2n1Cc1cccs1
inactive: Potency [1] > 11.4 µM | activity change, negative = inhibition [2] 15.1% | activity change, negative = inhibition [4] -8.44% | Potency [6] > 9.22 µM | Potency [7] > 46 µM | outcome [8] | Potency [9] | Potency [15] | activity change, negative = inhibition [10] -15.7% | Potency [11] | Potency [12] | Potency [13] | Potency [16] | Potency [14]
active: Potency [3] 15.8 µM
0.532%: max response [10, 18]
22.5%: max response [10, 17]
